Results on 8 compounds are retold here after PubChem BioAssay (NCI).

About 83,000 compounds went through this panel and 20% of them were active in at least one assay; those are over-represented in the sample as a whole.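 Results are percent growth after 48 hours of single-concentration exposure. 100 means growth as in untreated cells, lower positive values show inhibition; negative values down to -100 show cell death.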 Unmarked numbers belong to inactive results. Calls of active or inactive are those of the source. Rule for the calls: active = growth percent below 10; inactive = the rest.

Among the test systems are HCT-15 colon; HT29 colon; SNB-75 CNS; SNB-19 CNS; U251 CNS; PC-3 prostate; SK-MEL-5 melanoma; UACC-62 melanoma; LOX IMVI melanoma; SK-MEL-28 melanoma; SK-MEL-2 melanoma; EKVX NSCLC; SN12C renal; UO-31 renal; TK-10 renal; ACHN renal; CAKI-1 renal; A498 renal; CCRF-CEM leukemia; MOLT-4 leukemia.
Holding throughout (assay): NCI-60 one-dose screen, 48 h (100 = growth as untreated, 0 = no growth, -100 = all killed)
Conditions in all cases: 10 µM unless noted

In the case of `N/C(=N\C(N)=N\c1nc2ccccc2s1)c1ccncc1Cl`, the growth in the assay with HCT-15 colon was 33%; in the assay on HT29 colon, 18.8%; in the assay on SNB-75 CNS, 7.82% (active); in the assay with SNB-19 CNS, 38.2%; with U251 CNS it was 31.8%; in the assay with PC-3 prostate it was 29.5%. In addition, the growth in the assay with SK-MEL-5 melanoma was 39.2%; in the assay on UACC-62 melanoma, 28%; in the assay on LOX IMVI melanoma, 41.3%; in the assay on SK-MEL-28 melanoma, 58.3%; with SK-MEL-2 melanoma, 35.3%; with EKVX NSCLC, 52.7%. Further, the growth is 35.8% in the assay with SN12C renal; 34.6% with UO-31 renal; 129% in the assay with TK-10 renal; 37.7% in the assay with ACHN renal; 37.5% with CAKI-1 renal; 65.3% in the assay on A498 renal. Also, the growth with CCRF-CEM leukemia was 10.7%; in the assay with MOLT-4 leukemia, 23.9%.

Consider `C#C[C@]1(O)CC[C@H]2[C@@H]3CC=C4c5sc(-c6cccc(O)c6)nc5CC[C@]4(C)[C@H]3CC[C@@]21C`, for which the growth in the assay on HCT-15 colon is -25.2% (active); in the assay with HT29 colon it was -13.7% (active); with SNB-75 CNS it was -52.7% (active); in the assay with SNB-19 CNS it was -19.8% (active); in the assay on U251 CNS, -47.6% (active); in the assay on PC-3 prostate, -54.7% (active). For the same compound, the growth with SK-MEL-5 melanoma is -77.1% (active); with UACC-62 melanoma, -61.3% (active); in the assay with LOX IMVI melanoma, -62.4% (active); in the assay on SK-MEL-28 melanoma, -68.8% (active); with SK-MEL-2 melanoma, -24.6% (active); in the assay with EKVX NSCLC, 7.48% (active). In addition, the growth was -48.6% (active) with SN12C renal; -30.4% (active) with UO-31 renal; 2.76% (active) with TK-10 renal; -58.7% (active) in the assay on ACHN renal; -19.9% (active) with CAKI-1 renal; -66.9% (active) in the assay with A498 renal. Further, the growth was -31.8% (active) with CCRF-CEM leukemia and -11.8% (active) in the assay on MOLT-4 leukemia.

As for `CCNC(=O)N1CCc2cc(OC)c(OCCc3ccc(OC)nc3)cc2C1c1ccc(C)cc1C` (stereo not given), the growth with HCT-15 colon is 6.9% (active); with HT29 colon, 1.6% (active); in the assay on SNB-75 CNS, 45.8%; in the assay on SNB-19 CNS, 25.7%; in the assay with U251 CNS, 11.1%; in the assay with PC-3 prostate, 26.8%. In addition, the growth was -31.6% (active) with SK-MEL-5 melanoma; 25.6% with UACC-62 melanoma; 3.95% (active) with LOX IMVI melanoma; 41.5% with SK-MEL-28 melanoma; 1.68% (active) with SK-MEL-2 melanoma; 39.3% in the assay on EKVX NSCLC. Moreover, the growth was 30.5% in the assay with SN12C renal; 28.5% in the assay on UO-31 renal; 44.8% in the assay on TK-10 renal; 25% in the assay on ACHN renal; 18.1% in the assay on CAKI-1 renal; -12.2% (active) with A498 renal. The growth in the assay on CCRF-CEM leukemia was 27%; with MOLT-4 leukemia, 22.6%.

For `COc1ccc(/C=N/NC(=O)c2cn(C3CC3)c3c(OC)c(N4CC5CCCNC5C4)c(F)cc3c2=O)cc1` (stereo not given), the growth with HCT-15 colon was 47.6%; with HT29 colon, 32.4%; in the assay on SNB-75 CNS, 93.1%; with SNB-19 CNS, 96.6%; in the assay on U251 CNS, 89.4%; in the assay with PC-3 prostate, 75.1%. The growth is 87.1% with SK-MEL-5 melanoma; 100% with UACC-62 melanoma; 19.6% with LOX IMVI melanoma; 92.8% in the assay on SK-MEL-28 melanoma; 107% in the assay on SK-MEL-2 melanoma; 102% with EKVX NSCLC. Further, the growth in the assay with SN12C renal was 81%; in the assay with UO-31 renal, 62.4%; with TK-10 renal, 116%; in the assay with ACHN renal, 88.7%; in the assay with CAKI-1 renal it was 82.9%; in the assay with A498 renal, 83.3%. Moreover, the results for the growth with CCRF-CEM leukemia and in the assay with MOLT-4 leukemia were 63.6% and 60.4%, respectively.

`Cc1ccc2c(c1)Oc1nc(N)c(C#N)c(N)c1C2Sc1ccc(F)cc1` (stereo not given): the growth is -77.9% (active) in the assay on HCT-15 colon; -38.6% (active) with HT29 colon; -14.1% (active) in the assay with SNB-75 CNS; -98.2% (active) in the assay with SNB-19 CNS; -95.9% (active) with U251 CNS; -96.8% (active) with PC-3 prostate. The growth was -95.4% (active) with SK-MEL-5 melanoma; -93.5% (active) in the assay with UACC-62 melanoma; -93.1% (active) with LOX IMVI melanoma; -98.9% (active) in the assay with SK-MEL-28 melanoma; -75.2% (active) in the assay with SK-MEL-2 melanoma; -98.9% (active) in the assay with EKVX NSCLC. In addition, the growth is -98.4% (active) with SN12C renal; -98.2% (active) in the assay on UO-31 renal; -98.8% (active) in the assay on TK-10 renal; -100% (active) in the assay with ACHN renal; -99.8% (active) with CAKI-1 renal; -99.3% (active) with A498 renal. For the same compound, the growth is -21.1% (active) with CCRF-CEM leukemia and -16.6% (active) in the assay on MOLT-4 leukemia.

`COc1ccc2c(c1)Oc1nc(N)c(C#N)c(N)c1C2Sc1ccc(C)cc1` (stereo not given): the growth with HCT-15 colon was -82.5% (active); in the assay with HT29 colon, -26.8% (active); with SNB-75 CNS, 88.7%; with SNB-19 CNS it was 7.65% (active); with U251 CNS, 0.124% (active); with PC-3 prostate, -43.8% (active). Further, the growth with SK-MEL-5 melanoma is -25.1% (active); with UACC-62 melanoma it was 9.86% (active); with LOX IMVI melanoma it was -98.4% (active); in the assay on SK-MEL-28 melanoma it was -25.9% (active); in the assay with SK-MEL-2 melanoma, -36.4% (active); in the assay on EKVX NSCLC it was 19.3%. Also, the growth with SN12C renal is 0.951% (active); in the assay with UO-31 renal it was -81.6% (active); with TK-10 renal, -23.4% (active); in the assay on ACHN renal it was -96.9% (active); in the assay on CAKI-1 renal it was -7.52% (active); with A498 renal it was 33.4%. Also, the results for the growth in the assay with CCRF-CEM leukemia and with MOLT-4 leukemia were -16.1% (active) and -12.9% (active), respectively.

For `NC/C(=C/F)COc1ccc2nc(NCc3cccnc3)oc2c1`, the growth in the assay on HCT-15 colon is 109%; with HT29 colon, 112%; with SNB-75 CNS, 63.1%; in the assay on SNB-19 CNS, 105%; in the assay on U251 CNS, 105%; with PC-3 prostate, 104%. For the same compound, the growth is 99.5% in the assay with SK-MEL-5 melanoma; 101% with UACC-62 melanoma; 98% in the assay on LOX IMVI melanoma; 110% with SK-MEL-28 melanoma; 105% in the assay with SK-MEL-2 melanoma; 68.5% in the assay on EKVX NSCLC. Further, the growth in the assay on SN12C renal was 86.3%; with UO-31 renal, 62.1%; in the assay on TK-10 renal it was 74.7%; with ACHN renal, 100%; in the assay with CAKI-1 renal it was 69.8%; in the assay with A498 renal, 50.5%. The values for the growth in the assay on CCRF-CEM leukemia and in the assay with MOLT-4 leukemia were 99.9% and 106%, respectively.

In the case of `CCCCCCCn1cc2c(N[C@H](C)c3ccccc3)ncnc2n1`, the growth in the assay with HCT-15 colon is 91.5%; in the assay on HT29 colon, 113%; with SNB-75 CNS, 92.2%; with SNB-19 CNS, 94.3%; with U251 CNS, 102%; in the assay with PC-3 prostate it was 92.6%. Also, the growth was 109% with SK-MEL-5 melanoma; 80.6% in the assay with UACC-62 melanoma; 99.2% in the assay on LOX IMVI melanoma; 108% with SK-MEL-28 melanoma; 123% in the assay on SK-MEL-2 melanoma; 88.2% in the assay on EKVX NSCLC. The growth in the assay on SN12C renal was 99.2%; in the assay on UO-31 renal, 78.3%; in the assay with TK-10 renal it was 126%; in the assay on ACHN renal, 102%; with CAKI-1 renal, 88.2%; in the assay on A498 renal, 87.6%. Further, the figures for the growth in the assay with CCRF-CEM leukemia and with MOLT-4 leukemia were 99.6% and 102%, respectively.
